# Screens from PubChem BioAssay.
# HepG2 tox: qHTS for Inhibitors of TGF-b: Cytotox Counterscreen | HepG2 CAGA-GFP viability, ATP luminescence, 18 h | Potency, µM (series often up to 46.1 µM), for inactives: at the highest dose activity change, negative = cytotoxicity, usual class: cytotoxic | 410,000 tested, 0.76% active | AID 588856, 2011
#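 CellTiter-Glo luminescence gave cytotoxicity after 18 hours at 37 degrees C. The cells were HepG2 CAGA-GFP in 1% FBS DMEM, stimulated with 500 pg/mL TGF-beta after compound addition. %Activity was normalised to no-cell wells (complete cell-killing) and DMSO (no toxicity), and curves were fitted and classified.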
# ATXN2 expr inh: Primary qHTS for Inhibitors of ATXN expression; HEK-293 ATXN2-luciferase reporter, luminescence, 24 h; Potency, µM (top dose mostly 57 µM), for inactives: top-dose activity change, negative = inhibition, usual class: inhibitors; 360,000 tested, 0.72% active; further: on the % scale 0 is the no-effect control and ±100 the full control effect; nearly all actives have a fitted effect of over 55% in size
#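 ATXN2-luciferase reporter cells (luciferase flanked by upstream and downstream ATXN2 gene portions) were treated 24 h at 37 °C with compounds at up to 57 uM. SteadyGlo luminescence gave expression; GF-AFC fluorescence gave viability.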
# Nrf2 block: Nrf2 qHTS screen for inhibitors; A549 ARE-Fluc reporter, luciferase luminescence, 18-24 h; AID 504444, 2011; 360,000 tested, 2.1% active; Potency, µM (top dose mostly 46 µM), for the others: top-dose activity change, negative = inhibition, usual class: inhibitors; further: on the % scale 0 is the no-effect control and ±100 the full control effect; nearly all actives have a fitted effect of over 60% in size
#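 A549 ARE_Fluc cells (5000/well, 5% FBS OPTI-MEM) pre-incubated 2 h, then treated with compounds 18-24 h at 37C/5% CO2 in concentration-response. CellTiter-Fluor viability read first; BugLite luciferase luminescence after 15 min at room temperature gives Nrf2 activity.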
# A549 tox: Nrf2 qHTS screen for inhibitors: counterscreen for cytotoxicity. A549 ARE-Fluc cells, CellTiter-Fluor viability, 18-24 h. Potency, µM (titrated, usually from 46 µM), without a hit: top-dose activity change, negative = cytotoxicity, actives largely listed as inhibitors. 390,000 tested, 0.16% active; further: on the % scale 0 is the no-effect control and ±100 the full control effect
#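 A549 ARE_Fluc cells in 5% FBS OPTI-MEM were exposed to compounds in concentration-response for 18-24 h at 37 deg C. Viability was read by CellTiter-Fluor fluorescence (Ex 405/Em 525) after 30 min, before the luciferase read.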
# ATXN viability: Viability Counterscreen for Primary qHTS for Inhibitors of ATXN expression; S2 cells (HEK-293 line with an ATXN2-luciferase reporter) viability, CellTiter-Fluor protease fluorescence, 24 h; Potency, µM (highest dose often 56.7 µM), actives largely listed as cytotoxic; 400,000 tested, 0.49% active; AID 651635, 2014; further: nearly all actives have a fitted effect of over 40% in size
# TGFb SMAD3 inh: qHTS for Inhibitors of TGF-b; HepG2 CAGA-GFP TGF-b/SMAD3 reporter, GFP fluorescence, 18 h; TGF-beta stimulated, 500 pg/mL final; Potency, µM (top dose mostly 46.1 µM), for inactives: top-dose activity, negative = inhibition, most hits filed as inhibitors; 410,000 tested, 1.2% active; AID 588855, 2011; further: on the % scale 0 is the no-effect control and ±100 the full control effect; nearly all actives have a fitted effect of over 65% in size
#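 TGF-beta reporter screen: HEPG2 CAGA-GFP, 1% FBS, 500 pg/mL TGF-beta final, 18 h; per-cell GFP summed per well; curves fitted and categorized by class.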
# * hit, by the source's call; i = inactive; u = inconclusive; x = not tested or not shown; ! = not confirmed by another sample. Sampled rows, rich in hits. Any-hit rate of the full collection: about 3.8%. The call rests on the fitted dose curve; in most records, active means well fitted curve in the direction sought with a large enough effect; inconclusive means small, poorly fitted or top-dose-only effect, or another doubt; inactive means no such curve, though single readings can be large; an effect the other way counts as inactive or inconclusive. Potency means the concentration at half of the fitted maximal effect.
SMILES,HepG2 tox,ATXN2 expr inh,Nrf2 block,A549 tox,ATXN viability,TGFb SMAD3 inh
CN1CCN(c2ccc(S(=O)(=O)N3CCCCC3)cc2NC(=O)/C=C/c2ccc(Cl)c([N+](=O)[O-])c2)CC1,-97%,22µM*,u,-6%,u,u
C=C1C(=O)OC2C1CCC(C)=C1C(=O)C3OC3(C)C12 (stereo not drawn),4.5µM*,7.1µM*,16µM*,u,8.9µM*,4.5µM*
CN1CCN(C(=O)Cn2c(-c3cccs3)cc3ccccc32)CC1,-4%,-4%,-2%,-2%,i,-28%
c1cc2c3c(cccc3c1)C(N1CCOCC1)=N2,13%,-7%,-2%,6%,x,1%
C/C=C1\COC(C(=O)NCCCN2CCCC2=O)(C(F)(F)F)C=C1C=C(C)C (stereo not drawn),11µM*!,8%,-14%,0%,i,u
O=C(CCCn1c(=S)[nH]c2cc3c(cc2c1=O)OCO3)NCCc1ccccc1Cl,3%,11%,-9%,-1%,i,10%
COC(=O)c1ccc(N=c2sc(C(=O)OC)cc(=O)n2C)cc1,-13%,8%,-5%,1%,i,2%
CN(Cc1ccccc1)Cc1nc2c(c(=O)n(C)c(=O)n2C)n1Cc1ccc(Cl)cc1,7%,-14%,15µM*,x,i,1%
CCNC(=S)N(CCc1c(C)[nH]c2ccc(C)cc12)Cc1cc(OC)c(OC)c(OC)c1,2%,-12%,18µM*,-30%,i,0%
C#CCOCCOCCOCCNc1nc(N2CCN(C(=O)CCCCCCCCCCNC(=O)[C@H](CCCCN)n3cc(CCO)nn3)CC2)nc(N2CCN(C(=O)CCCCCCCCCCNC(=O)[C@H](CCCCN)n3cc(C[C@@H](C)CC)nn3)CC2)n1,-75%,-24%,u,u,u,u
Cc1ccc(CNC(=O)C2CCCN(S(=O)(=O)c3ccc4c(c3)oc(=O)n4C)C2)cc1 (stereo not drawn),-5%,7%,-3%,5%,i,u
COCCN(C(=O)c1ccc(C)c(S(=O)(=O)N2CCOCC2)c1)c1c(N)n(CC(C)C)c(=O)[nH]c1=O,-2%,-6%,2%,13%,i,-8%
Cc1[nH]n(-c2ccccc2)c(=O)c1C(c1ccccc1C(=O)O)c1c(C)[nH]n(-c2ccccc2)c1=O,6%,-3%,1%,-4%,i,-3%
CCc1nc2c(OCc3ccc(Cl)cc3Cl)cccn2c1N(C)C(=O)c1ccccc1F,-61%,u,x,x,u,u
Cc1nc(Oc2ccccc2C)c2oc3ccccc3c2n1,-21%,-38%,x,1%,u,1%
O=C(CNCCC1=CCCCC1)Nc1ccc(N2CCCCCC2)cc1,-108%,u,-8%,-13%,x,16µM*
NC(=O)CC(NC(=O)Cc1cccc2ccccc12)c1ccc(NC2CC3CCC2C3)c([N+](=O)[O-])c1 (stereo not drawn),3.5µM*,u,u,u,u,u
COc1ccc(C(=S)N2CCN(c3ccccc3Cl)CC2)cc1OC,0%,x,-16%,-3%,i,1%
CC(C(=O)Nc1cccnc1)c1ccc([N+](=O)[O-])cc1 (stereo not drawn),-1%,-7%,-3%,0%,i,2%
Cn1c(CNC(=O)C(Cc2ccccc2)NC(=O)c2ccccc2F)cc(=O)n(C)c1=O (stereo not drawn),-3%,-5%,-2%,u,i,0%
Cc1cc(NC(=O)CS(=O)c2cn(Cc3cccc(Cl)c3)c3ccccc23)no1 (stereo not drawn),-8%,u,x,x,u,13µM*
CC(=O)c1sc(NC(=O)CCS(=O)(=O)c2ccc(F)cc2)nc1C,-97%,x,x,x,u,u
N#CC1=C(N)C(C#N)(C#N)C(c2ccncc2)C2CN(C(=O)OCc3ccccc3)CC=C12 (stereo not drawn),-45%,-10%,23µM*,-16%,i,u
Cc1cc(NC(=O)CN(C)S(=O)(=O)c2ccc3c(c2)CCCC(=O)N3)ccc1Br,-28%,16µM*,21µM*,-9%,x,-14%
Cc1nc(C(N)=O)c(N)n1CCc1ccccc1,-1%,-3%,1%,4%,i,8%
C=C1C(=O)CC2=C1[C@](Cc1ccc(F)cc1)(C(=O)OC)N(C(=O)c1ccccc1)C2,x,0%,x,x,u,x
